PubChem BioAssay AID1159580 (chemical genetic matrix, 2015)
“And” between values parts separate entries of the source, which are not always exact repeats. Equal entries are not always repeated. The whole screen tested about 5,500 compounds, of which about 2,000 (36%) were called active. Inconclusive results (about 18%) are left out. Rule as the data show it: active = normalized growth mostly below about 0.91 (no sharp cut-off); inconclusive = no clear call, values can overlap the other calls; inactive = mostly above about 0.92. Some of the results follow.

Experiment: chemical genetic growth profiling, strain panel (AID 1159580);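 also: tested at 20 µM; growth read once vehicle control cultures reached saturation at 30 °C; 1 = growth at the plate median or of vehicle wells; lower values mean less growth of the strain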
Conditions: S. cerevisiae deletion strains, growth OD

Measured: normalized growth

CC(C)(Sc1cc(C(C)(C)C)c(O)c(C(C)(C)C)c1)Sc1cc(C(C)(C)C)c(O)c(C(C)(C)C)c1
active: locus YGL086W, strain mad1, hits give low values 1.35 [resistant]
inactive: locus YAL013W, strain DEP1, hits give low values 1.02 | locus YAL021C, strain ccr4, hits give low values 1.03 | locus YAL026C, strain drs2, hits give low values 1.01 | locus YAL030W, strain snc1, hits give low values 1 | locus YBL061C, strain skt5, hits give low values 0.993 | locus YBR009C, strain hhf1, hits give low values 1.02 | locus YBR021W, strain FUR4, hits give low values 1.01 | locus YBR023C, strain chs3, hits give low values 0.998 | locus YBR171W, strain sec66, hits give low values 1 | locus YBR229C, strain ROT2, hits give low values 1.01 | locus YBR231C, strain swc5, hits give low values 0.998 | locus YBR279W, strain paf1, hits give low values 0.993 | locus YCL011C, strain gbp2, hits give low values 1.02 | locus YCL016C, strain dcc1, hits give low values 1 | locus YCL029C, strain bik1, hits give low values 1.04 | locus YCL069W, strain vba3, hits give low values 1.01 | locus YCR088W, strain abp1, hits give low values 1 | locus YDL005C, strain med2, hits give low values 1.02 | locus YDL035C, strain GPR1, hits give low values 1.02 | locus YDL040C, strain nat1, hits give low values 0.991 | locus YDL074C, strain BRE1, hits give low values 1.03 | locus YDL101C, strain DUN1, hits give low values 1.02 | locus YDL134C, strain PPH21, hits give low values 1 | locus YDL185W, strain tfp1, hits give low values 1.02 | locus YDL192W, strain arf1, hits give low values 1.03 | locus YDR001C, strain nth1, hits give low values 1.02 | locus YDR069C, strain doa4, hits give low values 0.999 | locus YDR101C, strain arx1, hits give low values 1.02 | locus YDR137W, strain rgp1, hits give low values 0.99 | locus YDR150W, strain NUM1, hits give low values 1.01 | locus YDR159W, strain sac3, hits give low values 0.989 | locus YDR162C, strain NBP2, hits give low values 1.01 | locus YDR195W, strain ref2 1.06 | locus YDR297W, strain sur2, hits give low values 0.99 | locus YDR318W, strain mcm21, hits give low values 1.04 | locus YDR334W, strain swr1, hits give low values 1.02 | locus YDR335W, strain msn5, hits give low values 1.01 | locus YDR388W, hits give low values 1.02 | locus YDR392W, strain spt3, hits give low values 1.03 | locus YDR502C, strain sam2, hits give low values 1.02 | locus YEL003W, strain gim4, hits give low values 1.02 | locus YEL037C, strain rad23, hits give low values 1.01 | locus YEL061C, strain CIN8 (second series), hits give low values 1.01 | locus YEL061C, strain CIN8, hits give low values 1.01 | locus YER015W, strain faa2, hits give low values 1.01 | locus YER016W, strain bim1, hits give low values 1.01 | locus YER110C, hits give low values 1.02 | locus YER111C, strain swi4, hits give low values 1.01 | locus YER155C, strain BEM2 (second series), hits give low values 0.985 | locus YER155C, strain BEM2, hits give low values 1.01 | locus YER167W, strain BCK2, hits give low values 1.03 | locus YFR010W, strain ubp6, hits give low values 1.04 | locus YGL078C, strain dbp3, hits give low values 1.03 | locus YGL167C, strain pmr1, hits give low values 0.998 | locus YGL173C, strain kem1, hits give low values 0.986 | locus YGL227W, strain vid30, hits give low values 1.02 | locus YGL240W, strain doc1, hits give low values 0.958 | locus YGL248W, strain PDE1, hits give low values 1.01 | locus YGL253W, strain hxk2, hits give low values 1.02 | locus YGR078C, strain PAC10, hits give low values 1.02 | locus YGR135W, strain pre9, hits give low values 1.04 | locus YGR229C, strain SMI1, hits give low values 1.02 | locus YGR252W, strain gcn5, hits give low values 1.06 | locus YHR013C, strain ard1, hits give low values 1 | locus YHR027C, strain rpn1, hits give low values 1 | locus YHR030C, strain SLT2, hits give low values 1.02 and 0.989 | locus YHR079C, strain IRE1 (second series), hits give low values 1.02 | locus YHR079C, strain IRE1, hits give low values 1 | locus YHR094C, strain hxt1, hits give low values 1.02 | locus YHR129C, strain ARP1, hits give low values 1.01 | locus YHR142W, strain chs7, hits give low values 1.04 | locus YHR200W, strain rpn10, hits give low values 1.01 | locus YIL066C, strain RNR3, hits give low values 1.01 | locus YIL073C, strain SPO22, hits give low values 1.05 | locus YIL125W, strain kgd1, hits give low values 1.02 | locus YIR030C, strain dcg1, hits give low values 1.02 | locus YJL092W, strain hpr5, hits give low values 1.01 | locus YJL095W, strain BCK1 (second series), hits give low values 1 | locus YJL095W, strain BCK1, hits give low values 1.05 and 0.992 | locus YJL115W, strain asf1, hits give low values 0.993 | locus YJL129C, strain trk1, hits give low values 1.02 | locus YJL134W, strain LCB3, hits give low values 1.01 | locus YJL154C, strain vps35, hits give low values 1.01 | locus YJL164C, strain tpk1, hits give low values 1.01 | locus YJL166W, strain qcr8, hits give low values 1.01 | locus YJL168C, strain set2, hits give low values 1.02 | locus YJL187C, strain SWE1 (second series), hits give low values 1.02 | locus YJL187C, strain SWE1, hits give low values 1 | locus YJR043C, strain POL32, hits give low values 1.03 | locus YJR066W, strain TOR1, hits give low values 0.9
